Measurements as given in PubChem BioAssay (NCATS).
“And” between values parts separate entries of the source, which are not always exact repeats. Equal values may be shown once. Inconclusive results are not listed. Where a call stands in place of a potency, no number is given. The source made the active and inactive calls. The call rests on the fitted dose curve; in most records, active means well fitted inhibition curve with a large enough effect; inconclusive means small, poorly fitted or top-dose-only effect; inactive means no such curve, though single readings can be large or run the other way.
Potency means the concentration at half of the fitted maximal effect.

These compounds were tested against Muscarinic acetylcholine receptor M1 (Rattus norvegicus) (UniProt P08482) (assay: qHTS Assay for Antagonists of Acetylcholine Muscarinic M1 Receptor: Measurement of IP-One Response (AID 944; further: nearly all actives have a fitted effect of over 75% in size)). Conditions: CHO-M1 cells, IP-One HTRF, antagonist mode; series mostly up to 46.1 µM.
Muscarinic acetylcholine receptor M1 (Rattus norvegicus), sequence (P08482 whole entry, looked up): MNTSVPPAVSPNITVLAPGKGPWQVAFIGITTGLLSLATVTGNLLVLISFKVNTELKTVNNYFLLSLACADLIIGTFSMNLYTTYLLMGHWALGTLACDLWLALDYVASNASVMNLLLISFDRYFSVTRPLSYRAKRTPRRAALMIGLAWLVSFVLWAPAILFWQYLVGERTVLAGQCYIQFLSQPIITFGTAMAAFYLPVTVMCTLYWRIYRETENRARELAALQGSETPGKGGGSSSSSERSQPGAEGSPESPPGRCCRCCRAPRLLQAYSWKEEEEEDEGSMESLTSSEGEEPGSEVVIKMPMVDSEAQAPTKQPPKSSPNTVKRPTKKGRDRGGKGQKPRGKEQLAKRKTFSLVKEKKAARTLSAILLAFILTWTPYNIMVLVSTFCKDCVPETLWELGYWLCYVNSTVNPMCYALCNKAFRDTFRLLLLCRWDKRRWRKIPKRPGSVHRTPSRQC
Source text: NIH Molecular Libraries Screening Centers Network [MLSCN]
NIH Chemical Genomics Center [NCGC]
Acetylcholine muscarinic M1 receptor is a G-protein coupled receptor (GPCR) coupling to the Gq G protein. It is mainly expressed in brain and functionally related to the learning and memory processes. The agonists of this receptor have the potential for the treatment of Alzheimer's disease and cognitive impairments associated with Schizophrenia.
Upon an activation of the M1 receptor, phosholipase C (PLC) is activated to produce inositol 1,4,5-trisphosphate (IP3) and diacyl glycerol (DAG). The IP3 is very rapidly hydrolyzed to IP2, IP1 and then inositol by a series of enzymes and Ca2+ is quickly pumped back into ER by the calcium pump on the ER membrane, which effectively switches off the IP3 and Ca2+ signaling. For compound screen, the changes in intracellular free Ca2+ concentration can be measured by the fluorescence calcium dye such as Fura-2, Fluo-3 and Fluo-4 with a fluorescence kinetic plate reader. IP1 or total IPs including IP1, IP2 and IP3 are usually measured as an alternative method for assessing the function of Gq-coupled GPCRs. We have applied a time-resolved fluorescence based (TR-FRET) IP1 assay in which an IP1 specific antibody is used to detect the labeled IP1 tracer. When the cell lysate contains the elevated IP1, the TR-FRET between the labeled antibody and IP1 tracer is disrupted resulting in a reduction in the total signal. Since the TR-FRET is used, a homogenous assay with out cell wash and medium change is possible which also can be miniaturized into the high density format for HTS.
We have obtained a M1-CHO cell line transfected with rat acetylcholine M1 receptor and optimized this IP-One assay with this cell line for compound screening as a counter-screen assay for other Gq-coupled GPCRs.
NCGC Assay Protocol Summary:
The CHO-M1 (CHO-M1) cell line transfected with the rat acetylcholine muscarinic M1 receptor was obtained from American Type Culture Collection (ATCC). The cells were maintained in call culture flasks with F12 Kaighn's media (Invitrogen) supplemented with 10 % FBS, 100 units/ml penicillin, 100 ug/ml streptomycin and 250 ug/ml geneticin (Invitrogen) at 37C, 5 % CO2 in a humidified atmosphere. At 90-95 % confluence, the cells were then detached in 15 ml 0.25 % trypsin by 3 minutes incubation at 37C and centrifuged at 1000 RPM to remove the trypsin solution. The resulting cell pellet was resuspended in the cell freezing media containing 10 % DMSO (Invitrogen) at a density of 4 x 10^7 cells/ml. The aliquots of cells at 0.5 - 1 ml per vial were frozen down slowly at 1 degree C/min using a Cryo 1 degree C freezing container in the presence of isopropanol (Nalgene Nunc, Rochster, NY) overnight in a -80C freezer. The frozen cells were then transferred to liquid nitrogen for the storage up to one year.
The resuspended frozen cells were plated at 3 ul/well with 2000 cells in the black, tissue culture treated, clear bottom 1536-well plates. The cells were cultured at 37C, 5 % CO2 for overnight to allow the cells recovering from the frozen state. 20 nl/well of compound in DMSO solution was added to the assay plate and incubated for 10 min. Carbachol was prepared in stimulation buffer (10mM Hepes, 1mM CaCl2, 0.5 mM MgCl2, 4.2 mM KCl, 146 mM NaCl, 5.5 mM glucose 50mM LiCl 50mM pH7.4) which was added to the assay plate at 1 ul/well. After an incubation with carbachol at 37C, 5 % CO2 for 30 min, all the wells in the assay plate were added with 1 ul/well of d2 conjugated IP1 (d2-IP1) and 1 ul/well of Eu+ cryptate conjugated anti-IP1 antibody (Eu+-Ab), both from the IP-One kit (Cisbio USA., Inc.). After 10 min incubation at the room temperature, the assay plates were measured in the HTRF detection mode in ViewLux plate reader (Ex=337 nm. Em(1)=620 and Em(2)=665 nm)
1536-well assay protocol:
(1) 4 ul/well containing 2000 M1-CHO cells in 1536 tissue culture treated white plate
(3) Add 23 nl compound diluted in DMSO
[…]
For Clc1cnc(Oc2ccc(Oc3ncc(Cl)cc3Cl)cc2)c(Cl)c1, the Potency was “inactive”.
In the case of C#CCOC(=O)C1=CCCN(C)C1, the Potency is reported as “inactive”.
C[C@@H]1O[C@H](C[N+](C)(C)C)C[C@H]1O was tested, and the Potency was “inactive”.
With CCCCc1ccc(C(=O)O)nc1 the Potency was “inactive”.
CCCN1CCC[C@H](c2cccc(O)c2)C1 was tested, and the Potency was “inactive”.
For O=C(O)Cc1cnc[nH]1, the Potency was “inactive”.
With NC(=NCCC[C@H](N)C(=O)O)N[N+](=O)[O-] the Potency was “inactive”.
With CC(=O)NCCc1c[nH]c2ccccc12 the Potency was “inactive”.
For CCCN(CCC)[C@@H]1CCc2ccc(O)cc2C1, the Potency was 5.01 µM (active) and 3.98 µM (active).
For O=C1CCCN1CC#CCN1CCCC1, the Potency was “inactive”.
For c1ccc(CCCN2CCN(CCOC(c3ccccc3)c3ccccc3)CC2)cc1, the Potency was 8.91 µM (active).
In the case of NCc1cc(=O)[nH]o1, the Potency is reported as “inactive”.
In the case of O=C(O)CC[N+](=O)[O-], the Potency is reported as “inactive”.
CNCCc1c[nH]c2ccc(O)cc12 was tested, and the Potency was “inactive”.
Cn1cnc(CCN)c1 was tested, and the Potency was “inactive”.
With CN[C@@H]1C[C@@H](c2ccc(Cl)c(Cl)c2)c2ccccc21 the Potency was “inactive”.
In the case of CC1=NN=C(c2ccc(N)cc2)c2cc3c(cc2C1)OCO3, the Potency is reported as “inactive”.
CCCN1CCO[C@@H]2c3cc(O)ccc3OC[C@H]21 was tested, and the Potency was “inactive”.
NCCc1c[nH]c2ccccc12 was tested, and the Potency was “inactive”.
Cc1nccc2c1[nH]c1ccccc12 was tested, and the Potency was “inactive”.
With COc1ccc2c(c[n+](C)c3c4cc5c(cc4ccc23)OCO5)c1OC the Potency was 35.5 µM (active).
With c1ccc2sc(C3(N4CCCCC4)CCCCC3)cc2c1 the Potency was “inactive”.
CNCCc1ccc(O)c(O)c1 was tested, and the Potency was “inactive”.
